# CIT2-GFP yeast – modulators of TOR pathway CIT2-GFP in S. cerevisiae; S. cerevisiae CIT2-GFP strain, flow cytometry, 3 h; 100 means same as DMSO wells; GFP response vs DMSO, % at 10 µM; 320,000 tested, 0.065% active;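 active = GFP response relative to DMSO above a set limit, near the screen mean plus 3 SD, cut at about 150% in these data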;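 also: ratio of well median GFP fluorescence to mean of DMSO wells on the plate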
# LAP4 TOR yeast – alters LAP4-GFP fluorescence in TOR pathway yeast screen | S. cerevisiae LAP4-GFP multiplex, flow cytometry GFP, 3 h; median GFP as percent of DMSO wells | GFP response vs DMSO, % at 10 µM | 320,000 tested, 0.34% active | AID 2023;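 active = GFP response vs DMSO above a set limit, about the screen mean plus 3 SD, cut at about 150% in these data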
# AGP1-GFP MLPCN – alters AGP1-GFP fluorescence in TOR pathway yeast screen; S. cerevisiae AGP1-GFP multiplex flow cytometry, 3 h; GFP as percent of DMSO wells; GFP response vs DMSO, % at 10 µM; 320,000 tested, 0.02% active;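 active = GFP response relative to DMSO above a set limit, near screen average plus 3 SD, cut at about 150% in these data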;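 also: median GFP channel fluorescence of the gated AGP1 strain per well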
# RPL19A TOR yeast – alters RPL19A-GFP fluorescence in TOR pathway yeast screen; S. cerevisiae RPL19A-GFP strain, flow cytometry, 3 h; stronger effect = lower value; percent response vs DMSO, % at 10 µM; 330,000 tested, 0.3% active;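 active = percent response vs DMSO below 50%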;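 also: median channel GFP fluorescence of the barcoded RPL19A-GFP strain; ratio of sample median GFP to plate DMSO average so 100% = DMSO; lower means less RPL19A-GFP as with rapamycin TOR inhibition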
# MEP2 TOR yeast – yeast TOR pathway MEP2-GFP modulation; S. cerevisiae MEP2-GFP strain, flow cytometry GFP, 3 h; 100% = DMSO control level; GFP response vs DMSO, % at 10 µM; 330,000 tested, 0.51% active;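 active = GFP response versus DMSO above a set limit, roughly screen mean plus 3 SD, cut at about 180% in these data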;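 also: median GFP fluorescence of the barcode-gated MEP2-GFP cells per well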
# LAP4-GFP pick2 – yeast LAP4-GFP modulation, second cherry pick | S. cerevisiae LAP4-GFP strain, flow cytometry GFP, 3 h | GFP response vs DMSO, % at 10 µM | shares compounds with LAP4 TOR yeast | 590 tested, 20% active;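 active = GFP signal as percent of the solvent control above about 150%, meaning raised reporter expression, limit read from the data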;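 also: ratio of well median GFP fluorescence to plate DMSO mean so 100% = DMSO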
# MEP2-GFP pick2 – second confirmation of modulators of TOR reporter MEP2-GFP in yeast. shares compounds with LAP4 TOR yeast. S. cerevisiae MEP2-GFP strain, flow cytometry GFP, 3 h. AID 2622. GFP response vs DMSO, % at 10 µM. 590 tested, 10% active;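 active = GFP signal above 150% of the solvent control wells, that is a rise of more than half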;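 also: median channel GFP fluorescence of all gated yeast cells per well; ratio of median GFP to plate DMSO average so 100% = DMSO level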
# RPL19A-GFP pick2 – yeast RPL19A-GFP TOR reporter modulation, second cherry pick | 590 tested, 3% active | GFP response vs DMSO, % at 10 µM | AID 2623 | S. cerevisiae RPL19A-GFP strain, flow cytometry GFP, 3 h; stronger effect = lower value; 100% means same as DMSO wells | shares compounds with LAP4 TOR yeast;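 active = under 65% GFP response relative to DMSO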;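 also: median GFP channel fluorescence per well over the all cells gate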
# CIT2-GFP pick2 – second confirmation of modulators of TOR reporter CIT2-GFP in yeast | shares compounds with LAP4 TOR yeast | GFP response vs DMSO, % at 10 µM | S. cerevisiae CIT2-GFP strain, flow cytometry GFP, 3 h; DMSO control wells read 100% | AID 2624 | 590 tested, 8% active;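 active = GFP response vs DMSO above about 150%, limit read from the data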;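 also: median green fluorescence per well over all gated yeast cells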
# AGP1 GFP CP2 – reconfirmed modulator of AGP1-GFP TOR reporter in yeast; percent response vs DMSO, % at 10 µM; S. cerevisiae AGP1-GFP strain, flow cytometry GFP, 3 h; 590 tested, under 10 active; shares compounds with LAP4 TOR yeast;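 active = over 150 percent of DMSO response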;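 also: median GFP channel fluorescence over all cells without mother daughter split; sample median GFP divided by mean DMSO control so 100% equals DMSO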
# Yeast autofluor – yeast s288c autofluorescence artifact, counter-screen; shares compounds with LAP4 TOR yeast; S. cerevisiae s288c, 520 nm autofluorescence, flow cytometry, 3 h; stronger effect = higher value; zero means same as solvent-only cells; fluorescence change (kMESF span) at 33 µM; 610 tested, under 10 active; AID 2757;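 active = fluorescence span over the dose series, or activity score, above about 33, limit read from the data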
# Yeast autofl DR – counter-screen for autofluorescence of TOR hits in yeast s288c. fluorescence change (span) at 33 µM. 110 tested, under 10 active. shares compounds with LAP4 TOR yeast. S. cerevisiae s288c parental, compound autofluorescence, flow cytometry, 3 h;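 active = fluorescence change span, or the activity score built from it, above 25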
# TORC1 bypass gr – stops wildtype yeast growth while TORC1 bypass cells still grow. shares compounds with LAP4 TOR yeast. S. cerevisiae BY4741 spot growth rating, 48-72 h; stronger effect = lower value. growth rating (0-3) at 30 µM. 120 tested, under 10 active. AID 504456;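 active = growth rating at most 1 for wild type yeast while the TORC1 bypass strain still grows fully, rated 3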
# * marks the source's active call; other numbers are inactive results; . = no result given; + = active, no number. An excerpt weighted towards active compounds, which were near 0.92% of everything screened.
SMILES,CIT2-GFP yeast,LAP4 TOR yeast,AGP1-GFP MLPCN,RPL19A TOR yeast,MEP2 TOR yeast,LAP4-GFP pick2,MEP2-GFP pick2,RPL19A-GFP pick2,CIT2-GFP pick2,AGP1 GFP CP2,Yeast autofluor,others
COc1ccc(N2CCN(C(=O)c3sc4ncn(CC(=O)N5CCCCC5C)c(=O)c4c3C)CC2)cc1 (stereo not given),94.5,95.8,97.7,101.2,98.0,.,.,.,.,.,.,
COc1cccc(Nc2nc(N)c([N+](=O)[O-])c(Nc3cccc(F)c3)n2)c1,.,.,.,.,.,.,.,.,.,.,.,Yeast autofl DR=0.16;TORC1 bypass gr=3
O=S(=O)(/N=C(\Sc1ccc(Cl)cc1)c1ccccc1)c1ccccc1,81.5,213.6*,92.5,83.3,88.1,.,.,.,.,.,-2.21,
O=C(Oc1c(Cl)cc(Cl)c2cccnc12)c1cccc([N+](=O)[O-])c1,107.5,187.4*,92.3,92.2,94.7,.,.,.,.,.,2.44,Yeast autofl DR=0.24;TORC1 bypass gr=0
CC(=O)Nc1ccc(S(=O)(=O)Nc2nc(C)nc3sc(C)c(C)c23)cc1,87.2,93.9,96.5,92.3,93.0,.,.,.,.,.,.,
COC(=O)c1ccc(COC(=O)CNC(=O)c2cccs2)cc1,78.2,78.7,81.1,95.3,85.3,.,.,.,.,.,.,
COc1ccc(NC(=O)N2CCC(C(=O)c3ccc(F)cc3)CC2)cc1,99.1,400.5*,76.0,76.8,147.2,105.2,110.0,97.4,100.1,93.5,.,
O=[N+]([O-])c1cc(S(=O)(=O)C(F)(F)F)ccc1Sc1nc2ccccc2s1,84.5,159.0*,74.3,87.2,85.4,.,.,.,.,.,0.51,Yeast autofl DR=0.16;TORC1 bypass gr=3
Cc1ccc(N=Cc2nc(-c3ccco3)oc2O)cc1,91.9,118.9,90.7,91.0,95.4,.,.,.,.,.,.,
O=S1OC(c2ccccc2)c2cc(Cl)ccc21 (stereo not given),90.3,156.9*,85.5,98.4,93.0,112.2,101.3,99.5,111.2,105.3,.,
O=C1ON=C(c2ccc(Cl)cc2)/C1=C/c1ccc(O)cc1,95.7,161.1*,77.8,88.9,85.9,.,.,.,.,.,0.7,
CCCCN(C)C1=CC2=CC(=C(C#N)C#N)CCC2CC1 (stereo not given),207.1*,189.6*,122.9,125.7,334.5*,489.0*,821.0*,152.0,618.8*,132.7,.,
COc1cccc2cc(C(=O)N3CCCCCCC3)c(=O)oc12,99.1,95.5,94.4,102.3,104.4,.,.,.,.,.,.,
O=C(O)c1ccc(Oc2c(C(F)(F)F)oc3cc(O)ccc3c2=O)cc1,90.3,92.5,56.6,55.8,163.6,104.2,103.1,97.2,98.7,98.3,.,
Cc1ccc2c(nc3s/c(=C\c4ccc(-c5ccccc5C(=O)O)o4)c(=O)n32)c1C,143.7,126.4,98.5,114.2,184.3*,.,.,.,.,.,9.08,
O=C(CSc1ccc(-c2ccccn2)nn1)Nc1ccc(F)cc1F,160.7*,107.0,115.7,107.4,129.0,100.0,103.2,101.3,98.4,98.2,.,
O=c1oc(Cl)c(Cl)c2ccccc12,77.5,191.5*,82.0,98.9,101.7,120.2,106.5,103.4,102.9,100.8,.,
Cc1ccc2c(c1)c(/C=C/c1cc[n+](C)cc1)c(C)n2C,205.6*,198.2*,116.7,127.4,289.0*,.,.,.,.,.,15.6,
CCC(=O)Oc1oc(-c2ccccc2)nc1C=Nc1ccc(C)cc1,90.3,103.0,102.0,101.4,95.6,.,.,.,.,.,-0.5,
O=c1cc(N=Nc2ccc(Cl)cc2)[nH]c(=O)[nH]1,98.9,108.8,94.0,98.0,103.5,.,.,.,.,.,.,
CCc1ccc(C2=NN(S(C)(=O)=O)C(c3cccs3)C2)cc1 (stereo not given),230.4*,257.6*,128.2,131.1,378.1*,252.5*,483.8*,132.3,383.8*,132.3,.,
O=C1C(=O)N(CCN2CCOCC2)C(c2cccc(Cl)c2)/C1=C(\O)c1ccc2c(c1)OCCO2 (stereo not given),107.0,93.0,27.0,50.1,136.2,100.0,98.2,96.7,112.0,97.9,.,
CS(=O)(=O)c1ccc(Sc2nc3ccccc3s2)c([N+](=O)[O-])c1,100.0,98.5,95.9,100.2,100.4,.,.,.,.,.,.,
Cc1ccc(-n2nc(C(=O)NN)c(C)c(C#N)c2=O)cc1Cl,122.9,102.2,58.5,89.6,+,101.2,97.8,97.2,108.5,101.7,.,
Cn1c2ccc(F)cc2c2nc3ccccc3nc21,103.5,77.0,94.7,99.9,103.0,.,.,.,.,.,.,
SMILES,CIT2-GFP yeast,LAP4 TOR yeast,AGP1-GFP MLPCN,RPL19A TOR yeast,MEP2 TOR yeast,LAP4-GFP pick2,MEP2-GFP pick2,RPL19A-GFP pick2,CIT2-GFP pick2,AGP1 GFP CP2,Yeast autofluor,others
CCCNc1nc(C)cc(-c2cc(C(=O)Nc3ccccc3)on2)n1,93.6,103.5,89.1,99.7,93.7,101.9,108.2,96.9,100.7,104.0,.,
O=C1/C(=C\c2ccc(O)c(O)c2)SC(=S)N1Cc1ccccc1,202.7*,218.9*,44.3,96.7,408.7*,.,.,.,.,.,33.1*,
CCOc1cc2c(cc1/C=C/c1noc(C)c1[N+](=O)[O-])OC(C)C2 (stereo not given),98.4,96.7,22.5,100.8,113.6,.,.,.,.,.,.,
O=c1oc(-c2ccco2)nc2ccccc12,92.7,121.0,91.8,94.3,99.5,.,.,.,.,.,.,
CC(=O)c1c(C)[nH]c(C(=O)COC(=O)c2ccc(C)s2)c1C,120.3,153.3*,124.1,118.1,131.4,99.0,104.8,101.3,98.4,100.1,.,
O=C1C(c2ccccc2)=[N+]([O-])c2ccccc21,89.4,160.3*,87.2,104.9,93.0,116.2,120.5,106.4,119.6,102.7,.,
